Measurements from the supplement of paper PMC6522484.
± gives the standard deviation of the averaged measurements.

Each compound was assayed on DLD1 (assay: cell viability (CellTiter-Glo) relative to plate median (fraction of plate median); higher = more viable cells). Conditions: 5 µM; treatment time 24 h; reporter: 7TFP.
Method in brief: (§1)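 Colorectal cancer cells stably transduced with lentiviral TCF/Wnt firefly luciferase reporters were seeded in 384-well plates and dosed 24 h later with library compounds at a final 5 µM for 24 h. Firefly luciferase or CellTiterGlo luminescence was then read on a Tecan F500 from parallel plates. Signals were normalised per well to the plate median without log transformation, additively in webcellHTS2, and averaged over two independent replicates.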

| SMILES | cell viability |
| --- | --- |
| Cc1c(NC(C)C)c(=O)n(-c2ccccc2)n1C | 1.01 ± 0.014 |
| C=CCCCCCCCCCCCC(O)CC(O)CO (stereo not given) | 1.1 ± 0.099 |
| Cc1onc(-c2c(Cl)cccc2Cl)c1C(=O)N[C@@H]1C(=O)N2[C@@H]1SC(C)(C)[C@@H]2C(=O)O | 0.935 ± 0.027 |
| Cc1nnc(NS(=O)(=O)c2ccc(N)cc2)s1 | 1.01 ± 0.016 |
| CC(=O)Oc1ccc(O)cc1 | 1.03 ± 0.021 |
| CCC(C)C(N)=O (stereo not given) [2-Methylbutyramide] | 1.06 ± 0.028 |
| Cc1ccc(=O)n(-c2ccccc2)c1 | 0.911 ± 0.041 |
| COc1c2occc2c(OC)c2c(=O)cc(C)oc12 | 0.99 ± 0.057 |
| CC1CCc2cc(F)cc3c(=O)c(C(=O)O)cn1c23 (stereo not given) | 1.05 ± 0.071 |
| CCCCCCNC(=O)n1cc(F)c(=O)[nH]c1=O | 1.06 ± 0.042 |
| NCCS | 1.02 ± 0.014 |
| O=C(/C=C/c1ccc(O)cc1)c1ccc(O)cc1O | 0.97 ± 0.012 |
| COC(=O)C[C@H]1C(C)(C)C2(O)OC34CC2C(=O)[C@]1(C)C3CC[C@]1(C)C4=CC(=O)O[C@H]1c1ccoc1 (stereo partly drawn) [8beta-HYDROXYCARAPIN, 3,8-HEMIACETAL] | 1.02 ± 0.014 |
| CC(CCC(=O)O)C1CCC2C3CCC4CC(O)CCC4(C)C3C=CC12C (stereo not given) | 1.03 ± 0.021 |
| CCN(CC)CCNc1ccc(CO)c2sc3ccccc3c(=O)c12 | 1.1 ± 0.028 |
| N#Cc1ccc2c(c1)N(CCCN1CCC(O)CC1)c1ccccc1S2 | 0.991 ± 0.07 |
| C[n+]1cc2c3c(ccc2c2ccc4cc5c(cc4c21)OCO5)OCO3 | 1.02 ± 0.021 |
| CN1CCN(C(c2ccccc2)c2ccccc2)CC1 | 1.04 ± 0.021 |
| CC(C)c1c(O)ccc2c1CC[C@H]1[C@@](C)(CO)CCC[C@]21C | 1.07 ± 0.057 |
| C=CCSCC1Nc2cc(Cl)c(S(N)(=O)=O)cc2S(=O)(=O)N1 (stereo not given) | 1.07 ± 0.042 |

| SMILES | cell viability |
| --- | --- |
| Cc1cc(O)c(C)c(O)c1C(=O)O | 1 ± 0.05 |
| C[C@@H]1C(=O)O[C@H]2C[C@@]34[C@H]5C[C@@H](C(C)(C)C)[C@]36[C@@H](OC(=O)[C@@H]6O)O[C@@]4(C(=O)O5)[C@]21O | 1.07 ± 0.021 |
| COC(=O)[C@@H]1[C@H]2C[C@H]3c4[nH]c5ccccc5c4CCN3C[C@@H]2CC[C@@H]1O | 0.964 ± 0.033 |
| CC(=O)O[C@@H]1C=C[C@]2(C)C(C[C@@H](OC(C)=O)[C@]3(C)C4=CC(=O)O[C@H](c5ccoc5)[C@@]4(C)CCC23)C1(C)C (stereo not given in full) | 1.06 ± 0.035 |
| CC(C)CCC[C@@H](C)C1CC[C@H]2[C@@H]3CCC4CC(=O)CC[C@]4(C)[C@H]3CC[C@]12C (stereo not given in full) | 0.999 ± 0.016 |
| CC(=O)Nc1ccc(OC(=O)c2ccccc2O)cc1 | 0.999 ± 0.016 |
| C=C(C)[C@@H]1C[C@H]2O[C@](O)(C/C(C)=C\C(=O)/C=C(/C)C[C@@H]3OC(=O)[C@]24O[C@@H]34)[C@H]1O [bipinnatolide F] | 1.02 ± 0.028 |
| CC12CC3CC(C)(C1)CC(N)(C3)C2 | 1.06 ± 0.16 |
| COc1ccc(-c2oc3cc(OC)c(OC)c(OC)c3c(=O)c2OC)cc1OC | 0.952 ± 0.028 |
| CCC1(C)OC(=O)N(C)C1=O (stereo not given) | 1.04 ± 0.014 |
| CCOC(=O)C(C)(C)Oc1ccc(Cl)cc1 | 1.01 ± 0.021 |
| Cc1cc(O)c2c(c1)C(=O)c1cccc(O)c1C2=O | 0.921 ± 0.04 |
| NC(C(=O)O)C(O)C(=O)O (stereo not drawn) [d,l-threo-3-HYDROXYASPARTIC ACID] | 0.923 ± 0.036 |
| COc1ccc2c(c1)OC/C(=C\c1ccc(OC)c(O)c1)C2=O | 0.933 ± 0.054 |
| Cn1c(=O)[nH]c2ncn(C)c2c1=O | 0.987 ± 0.13 |
| CN(C)C(=O)Nc1ccc(Cl)c(Cl)c1 | 0.959 ± 0.035 |
| CN[C@@H]1[C@@H](O[C@H]2O[C@H](CO)[C@@H](N)[C@H](O)[C@H]2O)OC2C[C@@H](N)[C@@H](O[C@H]3[C@H](O)[C@@H](O)[C@H](N)C[C@@H]3N)OC2[C@@H]1O (stereo not given in full) | 0.893 ± 0.0028 |
| Cc1ccnc(NS(=O)(=O)c2ccc(N)cc2)n1 | 0.968 ± 0.059 |
| C[C@]12C=CC(=O)C=C1CC[C@@H]1[C@@H]2[C@@H](O)C[C@@]2(C)[C@H]1CC[C@]2(O)C(=O)COC(=O)CCC(=O)O | 1.02 ± 0.028 |
| COc1cc(OC)c2ccc(=O)oc2c1 | 1.08 ± 0.057 |

What follows are compounds tested on HCT116 in the same assay as above. Conditions: 5 µM; treatment time 24 h; reporter: TCF4/Wnt.
Method in brief: as §1

| SMILES | cell viability |
| --- | --- |
| Cc1c(NC(C)C)c(=O)n(-c2ccccc2)n1C | 1.05 ± 0.15 |
| C=CCCCCCCCCCCCC(O)CC(O)CO (stereo not given) | 1.05 ± 0.11 |
| Cc1onc(-c2c(Cl)cccc2Cl)c1C(=O)N[C@@H]1C(=O)N2[C@@H]1SC(C)(C)[C@@H]2C(=O)O | 1.05 ± 0.073 |
| Cc1nnc(NS(=O)(=O)c2ccc(N)cc2)s1 | 1.04 ± 0.028 |
| CC(=O)Oc1ccc(O)cc1 | 1.08 ± 0.035 |
| CCC(C)C(N)=O (stereo not given) [2-Methylbutyramide] | 1.05 ± 0.021 |
| Cc1ccc(=O)n(-c2ccccc2)c1 | 0.866 ± 0.096 |
| COc1c2occc2c(OC)c2c(=O)cc(C)oc12 | 0.969 ± 0.14 |
| CC1CCc2cc(F)cc3c(=O)c(C(=O)O)cn1c23 (stereo not given) | 1.05 ± 0.15 |
| CCCCCCNC(=O)n1cc(F)c(=O)[nH]c1=O | 0.925 ± 0.13 |
| NCCS | 1.07 ± 0.12 |
| O=C(/C=C/c1ccc(O)cc1)c1ccc(O)cc1O | 1.03 ± 0.08 |
| COC(=O)C[C@H]1C(C)(C)C2(O)OC34CC2C(=O)[C@]1(C)C3CC[C@]1(C)C4=CC(=O)O[C@H]1c1ccoc1 (stereo partly drawn) [8beta-HYDROXYCARAPIN, 3,8-HEMIACETAL] | 1.07 ± 0.11 |
| CC(CCC(=O)O)C1CCC2C3CCC4CC(O)CCC4(C)C3C=CC12C (stereo not given) | 0.943 ± 0.12 |
| CCN(CC)CCNc1ccc(CO)c2sc3ccccc3c(=O)c12 | 1.02 ± 0.014 |
| N#Cc1ccc2c(c1)N(CCCN1CCC(O)CC1)c1ccccc1S2 | 0.931 ± 0.053 |
| C[n+]1cc2c3c(ccc2c2ccc4cc5c(cc4c21)OCO5)OCO3 | 1.08 ± 0.12 |
| CN1CCN(C(c2ccccc2)c2ccccc2)CC1 | 0.953 ± 0.018 |
| CC(C)c1c(O)ccc2c1CC[C@H]1[C@@](C)(CO)CCC[C@]21C | 1.03 ± 0.15 |
| C=CCSCC1Nc2cc(Cl)c(S(N)(=O)=O)cc2S(=O)(=O)N1 (stereo not given) | 1.11 ± 0.085 |

| SMILES | cell viability |
| --- | --- |
| Cc1cc(O)c(C)c(O)c1C(=O)O | 0.927 ± 0.0085 |
| C[C@@H]1C(=O)O[C@H]2C[C@@]34[C@H]5C[C@@H](C(C)(C)C)[C@]36[C@@H](OC(=O)[C@@H]6O)O[C@@]4(C(=O)O5)[C@]21O | 1.11 ± 0.064 |
| COC(=O)[C@@H]1[C@H]2C[C@H]3c4[nH]c5ccccc5c4CCN3C[C@@H]2CC[C@@H]1O | 1.08 ± 0.13 |
| CC(=O)O[C@@H]1C=C[C@]2(C)C(C[C@@H](OC(C)=O)[C@]3(C)C4=CC(=O)O[C@H](c5ccoc5)[C@@]4(C)CCC23)C1(C)C (stereo not given in full) | 1.08 ± 0.042 |
| CC(C)CCC[C@@H](C)C1CC[C@H]2[C@@H]3CCC4CC(=O)CC[C@]4(C)[C@H]3CC[C@]12C (stereo not given in full) | 1.01 ± 0.031 |
| CC(=O)Nc1ccc(OC(=O)c2ccccc2O)cc1 | 0.989 ± 0.03 |
| C=C(C)[C@@H]1C[C@H]2O[C@](O)(C/C(C)=C\C(=O)/C=C(/C)C[C@@H]3OC(=O)[C@]24O[C@@H]34)[C@H]1O [bipinnatolide F] | 0.943 ± 0.018 |
| CC12CC3CC(C)(C1)CC(N)(C3)C2 | 1.05 ± 0.05 |
| COc1ccc(-c2oc3cc(OC)c(OC)c(OC)c3c(=O)c2OC)cc1OC | 1.1 ± 0.014 |
| CCC1(C)OC(=O)N(C)C1=O (stereo not given) | 0.873 ± 0.078 |
| CCOC(=O)C(C)(C)Oc1ccc(Cl)cc1 | 0.981 ± 0.0071 |
| Cc1cc(O)c2c(c1)C(=O)c1cccc(O)c1C2=O | 1.07 ± 0.21 |
| NC(C(=O)O)C(O)C(=O)O (stereo not drawn) [d,l-threo-3-HYDROXYASPARTIC ACID] | 1.09 ± 0.11 |
| COc1ccc2c(c1)OC/C(=C\c1ccc(OC)c(O)c1)C2=O | 1.02 |
| Cn1c(=O)[nH]c2ncn(C)c2c1=O | 1.04 ± 0.021 |
| CN(C)C(=O)Nc1ccc(Cl)c(Cl)c1 | 0.989 ± 0.016 |
| CN[C@@H]1[C@@H](O[C@H]2O[C@H](CO)[C@@H](N)[C@H](O)[C@H]2O)OC2C[C@@H](N)[C@@H](O[C@H]3[C@H](O)[C@@H](O)[C@H](N)C[C@@H]3N)OC2[C@@H]1O (stereo not given in full) | 0.952 ± 0.03 |
| Cc1ccnc(NS(=O)(=O)c2ccc(N)cc2)n1 | 0.974 ± 0.052 |
| C[C@]12C=CC(=O)C=C1CC[C@@H]1[C@@H]2[C@@H](O)C[C@@]2(C)[C@H]1CC[C@]2(O)C(=O)COC(=O)CCC(=O)O | 1.01 ± 0.092 |
| COc1cc(OC)c2ccc(=O)oc2c1 | 0.999 ± 0.2 |
